Rows were chosen to be rich in hits. Some 2.5% of all compounds tested hit in one or more screens of this group.
Nox1_inhibitor = inhibitors of human NADPH oxidase 1 (Nox1); HT29 cells, luminol chemiluminescence ROS; inhibition, % at 6.7 µM; hit rate 0.81% among 16,000
NOTCH_ag = agonists of NOTCH signaling | NOTCH signaling luciferase reporter cells, luminescence | activation, % at 2.5 µM | hit rate 0.4% among 15,000; in the data active means activation above about 2.2%
PME-1_Maybridge = inhibitors of human PME-1 in Maybridge library. Protein phosphatase methylesterase 1 (Homo sapiens), Q9Y570. recombinant PME-1, FP-Rh probe fluorescence polarization. inhibition, % at 9 µM. hit rate 0.5% among 16,000; in the data active means inhibition above about 30%
luminol_inh_ctr = counter-screen for Nox1 inhibitors: inhibitors of luminol chemiluminescence; hit rate 0.4% among 16,000; HRP/luminol/H2O2 chemiluminescence counterscreen; inhibition, % at 6.7 µM; further: reference of the scale not given here
KOR_antag_MB = antagonists of human kappa opioid receptor OPRK1, Maybridge library; inhibition, % at 9 µM; OPRK1 cells, antagonist mode, fluorescence readout; Kappa-type opioid receptor (Homo sapiens), P41145; AID 652031, 2013; hit rate 0.4% among 16,000; in the data active means inhibition above about 50%
Target sequence (P41145 whole entry, looked up): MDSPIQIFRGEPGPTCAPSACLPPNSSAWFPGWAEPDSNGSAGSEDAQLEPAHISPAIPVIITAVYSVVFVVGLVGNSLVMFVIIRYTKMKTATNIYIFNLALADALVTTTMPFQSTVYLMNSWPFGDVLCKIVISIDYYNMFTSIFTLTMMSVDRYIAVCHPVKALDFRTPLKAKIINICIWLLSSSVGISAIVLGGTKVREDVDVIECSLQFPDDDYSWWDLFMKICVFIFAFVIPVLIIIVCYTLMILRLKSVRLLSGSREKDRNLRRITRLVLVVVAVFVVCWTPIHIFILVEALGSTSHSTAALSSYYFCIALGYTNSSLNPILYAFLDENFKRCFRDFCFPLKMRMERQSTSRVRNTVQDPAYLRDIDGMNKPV
Numbers stand for hits; n = inactive. Unless noted, no stated cut-off is given here; in the data, active means inhibition above about 75%; inactive means the rest.

SMILES Nox1_inhibitor NOTCH_ag PME-1_Maybridge luminol_inh_ctr KOR_antag_MB
O=C(NCCNc1nccc(C(F)(F)F)n1)C1CC1 n n 96 n n
Cc1nn(C)c(C)c1Nc1n[nH]c(N)n1 77 n n n n
Cc1cc(C)cc(NC(=O)Nc2ccc(N3CCCCC3)cc2)c1 85.2 n n n n
Nn1c(-c2ccc(Cl)cc2)n[nH]c1=S n n n 99 n
O=[N+]([O-])c1cc(C(F)(F)F)ccc1Oc1ccc(-c2nnco2)cc1 77 n n n n
Nc1nc(SCC(=O)c2ccc(Cl)cc2)n[nH]1 n n n n n
COc1ccc(C(=O)CSc2n[nH]c(=O)n2Cc2ccco2)cc1 n 2.2 n n n
CCOC(=O)/C(C#N)=C/N=C(N/N=C/c1c(F)cccc1Cl)SC n n n n n
S=C(NNc1nccc(-c2cccnc2)n1)Nc1ccccc1 86 n n n n
COC(=O)c1ccc(S(=O)(=O)Nc2ccc(N3CCOCC3)cc2)n1C 91 n n n n

From PubChem BioAssay
